Source: PubChem BioAssay (Tox21)
Records with an inconclusive call do not appear. Activity calls are given as the source filed them. Calls come from the whole dose curve; as a rule, active = well fitted curve in the direction sought with a large enough effect in the repeat runs; inconclusive = weak or mixed curves; inactive = no such curve, though single readings can be large; an effect the other way counts as inactive or inconclusive.

Columns and labels:
[1] = target: Cytochrome P450 2C19 (Homo sapiens) (UniProt P33261); assay: Cytochrome P450 Family 2 Subfamily C Member 19 (CYP2C19) small molecule antagonists: luciferase reporter qHTS assay (AID 1671197); note: nearly all actives have a fitted effect of over 65% in size; for activity change, negative = inhibition: series mostly up to about 120 µM
Sequence of Cytochrome P450 2C19 (Homo sapiens) (P33261 whole entry, looked up): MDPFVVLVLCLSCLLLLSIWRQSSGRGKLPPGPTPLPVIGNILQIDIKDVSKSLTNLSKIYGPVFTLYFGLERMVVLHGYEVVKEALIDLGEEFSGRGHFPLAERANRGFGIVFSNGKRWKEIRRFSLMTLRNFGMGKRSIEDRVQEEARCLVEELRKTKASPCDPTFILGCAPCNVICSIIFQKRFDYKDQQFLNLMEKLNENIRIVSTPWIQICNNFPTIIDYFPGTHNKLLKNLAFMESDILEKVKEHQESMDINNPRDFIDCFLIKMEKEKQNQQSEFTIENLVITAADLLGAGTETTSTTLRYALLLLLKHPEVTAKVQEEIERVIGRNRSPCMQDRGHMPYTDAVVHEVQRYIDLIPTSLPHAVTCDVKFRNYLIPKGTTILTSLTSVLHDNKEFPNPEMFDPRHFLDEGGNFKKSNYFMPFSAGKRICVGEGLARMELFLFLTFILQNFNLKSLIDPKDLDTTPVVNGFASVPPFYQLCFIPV
Procedure, shortened: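 P450-Glo CYP2C19 system: enzyme-substrate mix with compound 10 min at room temperature, then NADPH regeneration solution, 1 h at 37C. Proluciferin-to-luciferin conversion detected by luminescence after 20 min with detection reagent; ketoconazole as positive control.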

[2] = target: Cytochrome P450 2C9 (Homo sapiens) (UniProt P11712); assay: Cytochrome P450 Family 2 Subfamily C Member 9 (CYP2C9) small molecule antagonists: luciferase reporter qHTS assay (AID 1671198); note: nearly all actives have a fitted effect of over 50% in size; for activity change, negative = inhibition: series mostly up to about 120 µM
Sequence of Cytochrome P450 2C9 (Homo sapiens) (P11712 whole entry, looked up): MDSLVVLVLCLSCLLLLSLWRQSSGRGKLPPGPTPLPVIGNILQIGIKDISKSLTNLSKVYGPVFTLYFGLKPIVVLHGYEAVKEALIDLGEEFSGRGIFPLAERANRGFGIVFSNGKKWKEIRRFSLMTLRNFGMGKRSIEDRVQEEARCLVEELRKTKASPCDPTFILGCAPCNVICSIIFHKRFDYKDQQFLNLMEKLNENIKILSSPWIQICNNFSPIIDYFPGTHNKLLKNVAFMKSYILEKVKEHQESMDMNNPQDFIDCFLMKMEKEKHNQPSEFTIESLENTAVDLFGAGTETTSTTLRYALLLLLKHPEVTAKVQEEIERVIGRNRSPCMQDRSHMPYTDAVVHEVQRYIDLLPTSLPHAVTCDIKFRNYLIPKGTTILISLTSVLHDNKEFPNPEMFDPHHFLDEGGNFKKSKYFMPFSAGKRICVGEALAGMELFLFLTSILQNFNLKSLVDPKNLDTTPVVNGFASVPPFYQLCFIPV
Procedure, shortened: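 P450-Glo proluciferin substrate with CYP2C9 enzyme; 10 min RT preincubation, then NADPH regeneration 1 h at 37C; luciferin detection reagent 20 min RT, luminescence in relative luminescence units.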

[3] = target: Cytochrome P450 1A2 (Homo sapiens) (UniProt P05177); assay: Cytochrome P450 Family 1 Subfamily A Member 2 (CYP1A2) small molecule antagonists: luciferase reporter qHTS assay (AID 1671199); note: nearly all actives have a fitted effect of over 50% in size; for activity change, negative = inhibition: series mostly up to about 120 µM
Sequence of Cytochrome P450 1A2 (Homo sapiens) (P05177 whole entry, looked up): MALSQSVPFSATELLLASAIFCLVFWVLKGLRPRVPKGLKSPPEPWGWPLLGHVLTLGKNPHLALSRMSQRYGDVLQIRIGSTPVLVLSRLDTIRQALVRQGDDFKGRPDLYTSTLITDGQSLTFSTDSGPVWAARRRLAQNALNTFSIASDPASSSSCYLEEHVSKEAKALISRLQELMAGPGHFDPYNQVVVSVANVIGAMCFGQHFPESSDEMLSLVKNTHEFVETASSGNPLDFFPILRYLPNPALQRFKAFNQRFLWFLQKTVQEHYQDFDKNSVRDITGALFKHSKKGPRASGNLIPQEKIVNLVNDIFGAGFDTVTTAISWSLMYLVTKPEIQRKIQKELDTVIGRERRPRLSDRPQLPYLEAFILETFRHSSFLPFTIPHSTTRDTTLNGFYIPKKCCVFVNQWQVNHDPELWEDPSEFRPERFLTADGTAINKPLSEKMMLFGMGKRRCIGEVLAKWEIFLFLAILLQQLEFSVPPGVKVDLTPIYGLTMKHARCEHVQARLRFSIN
Procedure, shortened: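 Steps: enzyme-substrate mix dispensed; test compounds and furafylline control pinned in; 10 min room temperature; NADPH regeneration solution added, 1 h; reaction stopped with luciferin detection reagent; luminescence read after 20 min.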

[4] = target: Voltage-gated inwardly rectifying potassium channel KCNH2 (Homo sapiens) (UniProt Q12809); assay: Human Ether-a-go-go-Related Gene (hERG) channel small molecule antagonists: fluorescence cell-based qHTS assay (AID 1671200); note: nearly all actives have a fitted effect of over 50% in size;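 for activity change, negative = inhibition: hERG-expressing U2OS cells given a thallium stimulus after FluxOR II dye loading; series mostly up to about 77 µM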
Sequence of Voltage-gated inwardly rectifying potassium channel KCNH2 (Homo sapiens) (Q12809 whole entry, looked up): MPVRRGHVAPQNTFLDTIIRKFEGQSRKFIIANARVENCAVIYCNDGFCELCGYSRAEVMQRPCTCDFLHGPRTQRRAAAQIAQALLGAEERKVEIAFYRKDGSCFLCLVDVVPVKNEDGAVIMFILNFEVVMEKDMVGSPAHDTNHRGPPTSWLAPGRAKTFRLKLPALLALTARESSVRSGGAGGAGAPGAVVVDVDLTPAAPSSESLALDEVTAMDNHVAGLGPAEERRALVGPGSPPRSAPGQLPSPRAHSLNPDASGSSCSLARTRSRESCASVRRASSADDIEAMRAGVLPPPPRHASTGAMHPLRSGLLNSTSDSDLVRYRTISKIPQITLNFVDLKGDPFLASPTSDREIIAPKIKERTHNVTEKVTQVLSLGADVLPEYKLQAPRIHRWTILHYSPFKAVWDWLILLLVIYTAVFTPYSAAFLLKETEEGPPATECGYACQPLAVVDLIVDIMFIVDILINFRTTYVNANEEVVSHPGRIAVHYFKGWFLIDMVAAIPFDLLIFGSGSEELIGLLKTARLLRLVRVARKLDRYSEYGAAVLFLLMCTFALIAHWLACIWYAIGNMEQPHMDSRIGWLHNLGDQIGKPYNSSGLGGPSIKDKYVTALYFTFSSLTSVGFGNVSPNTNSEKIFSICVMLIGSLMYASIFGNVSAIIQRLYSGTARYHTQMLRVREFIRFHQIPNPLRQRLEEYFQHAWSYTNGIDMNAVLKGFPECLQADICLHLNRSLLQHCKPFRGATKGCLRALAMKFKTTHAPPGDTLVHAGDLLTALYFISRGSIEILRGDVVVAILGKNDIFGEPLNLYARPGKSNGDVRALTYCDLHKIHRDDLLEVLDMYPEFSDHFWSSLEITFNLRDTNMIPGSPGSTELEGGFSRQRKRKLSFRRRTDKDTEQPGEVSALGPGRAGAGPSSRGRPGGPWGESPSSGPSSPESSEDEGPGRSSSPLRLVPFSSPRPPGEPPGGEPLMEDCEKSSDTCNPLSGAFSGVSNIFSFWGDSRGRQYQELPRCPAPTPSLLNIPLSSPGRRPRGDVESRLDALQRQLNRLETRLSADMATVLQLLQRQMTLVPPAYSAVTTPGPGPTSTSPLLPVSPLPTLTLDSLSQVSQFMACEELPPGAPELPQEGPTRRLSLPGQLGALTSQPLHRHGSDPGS
Procedure, shortened: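 U2OS cells expressing the channel were plated at 1000 cells/well, incubated overnight at 37 C, then loaded with FluxOR II thallium-sensitive dye for 1 h at room temperature in the dark, with a further 10 min at room temperature before stimulation.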

[5] = target: Cytochrome P450 3A4 (Homo sapiens) (UniProt P08684); assay: Cytochrome P450 Family 3 Subfamily A Member 4 (CYP3A4) small molecule antagonists: luciferase reporter qHTS assay (AID 1671201); note: nearly all actives have a fitted effect of over 50% in size; for activity change, negative = inhibition: series mostly up to about 120 µM
Sequence of Cytochrome P450 3A4 (Homo sapiens) (P08684 whole entry, looked up): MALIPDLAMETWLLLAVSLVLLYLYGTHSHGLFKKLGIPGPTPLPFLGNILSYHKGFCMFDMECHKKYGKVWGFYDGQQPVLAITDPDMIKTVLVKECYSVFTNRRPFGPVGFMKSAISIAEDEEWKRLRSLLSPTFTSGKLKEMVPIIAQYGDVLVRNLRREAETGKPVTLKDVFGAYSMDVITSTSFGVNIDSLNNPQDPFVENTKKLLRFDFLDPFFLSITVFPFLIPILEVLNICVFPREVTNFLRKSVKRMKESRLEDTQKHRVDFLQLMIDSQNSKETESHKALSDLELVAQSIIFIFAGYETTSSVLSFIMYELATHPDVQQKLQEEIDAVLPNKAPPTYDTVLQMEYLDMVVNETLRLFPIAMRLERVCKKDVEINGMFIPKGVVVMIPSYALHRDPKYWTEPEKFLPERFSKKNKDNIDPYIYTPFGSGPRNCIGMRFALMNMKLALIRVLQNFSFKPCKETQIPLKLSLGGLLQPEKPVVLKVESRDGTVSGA
Procedure, shortened: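 P450-Glo CYP3A4 system with proluciferin substrate; compounds preincubated 10 min RT with enzyme-substrate mix, then NADPH regeneration added for 1 h RT. Detection reagent 20 min, luminescence read as relative luminescence units.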
% is set by controls: 0 for no effect and ±100 for the full control effect; potency is the fitted concentration of half-maximal effect.

COc1ccccc1N1CCN(CCCNc2cc(=O)n(C)c(=O)n2C)CC1
inactive: Potency [1] | Potency [2] | Potency [3] | Potency [4] | Potency [5]

Oc1ccccc1F
inactive: Potency [1] | Potency [2] | Potency [4] | Potency [5]
active: Potency [3] 35.5 µM

CN1[C@@H]2CC[C@H]1CC(OC(=O)c1c[nH]c3ccccc13)C2 (some centres undefined)
inactive: Potency [1] | Potency [2] | Potency [3] | Potency [5]
active: Potency [4] 19 µM

Cc1cc2c(s1)Nc1ccccc1N=C2N1CCN(C)CC1
inactive: Potency [1] | Potency [2] | Potency [3] | Potency [4] | Potency [5]

FC(F)(F)C(F)(F)C(F)(F)C(F)(F)C(F)(F)C(F)(F)C(F)(F)C(F)(F)Br
inactive: Potency [1] | Potency [2] | Potency [3] | Potency [4] | Potency [5]

O=C1C=CC(=O)O1
inactive: Potency [1] | Potency [2] | Potency [3] | Potency [4] | Potency [5]

NNS(=O)(=O)c1ccc(Oc2ccc(S(=O)(=O)NN)cc2)cc1
active: Potency [1] 10 µM | Potency [2] 5.03 µM
inactive: Potency [3] | Potency [4] | Potency [5]

CN1CCN(C2=Nc3cc(F)ccc3Cc3ccccc32)CC1
inactive: Potency [1] | Potency [2] | Potency [4]

CNCCC(Oc1ccccc1OC)c1ccccc1 (centres undefined)
active: Potency [4] 8.49 µM
inactive: Potency [1] | Potency [2]

CC1=C(O)C(=O)OC1C (centres undefined)
inactive: Potency [1] | Potency [2] | Potency [3] | Potency [4] | Potency [5]

CC(=O)N(CC(O)CN(C(C)=O)c1c(I)c(C(=O)NCC(O)CO)c(I)c(C(=O)NCC(O)CO)c1I)c1c(I)c(C(=O)NCC(O)CO)c(I)c(C(=O)NCC(O)CO)c1I (centres undefined)
inactive: Potency [1] | Potency [2] | Potency [3] | Potency [4] | Potency [5]

CCOC(=O)c1ccccc1O
inactive: Potency [1] | Potency [2] | Potency [3] | Potency [4] | Potency [5]

CC1(C)S[C@@H]2[C@H](NC(=O)C(C(=O)O)c3ccccc3)C(=O)N2[C@H]1C(=O)O (some centres undefined)
inactive: Potency [1] | Potency [2] | Potency [3] | Potency [4] | Potency [5]

CC1=CC(=O)CC(C)(C)C1=O
inactive: Potency [1] | Potency [2] | Potency [3] | Potency [4] | Potency [5]

C[C@@H]1CN(c2c(F)c(F)c3c(=O)c(C(=O)O)cn(C4CC4)c3c2F)C[C@H](C)N1
inactive: activity change, negative = inhibition [1] 5.04% [at 23.6 µM] | Potency [2] | Potency [3] | activity change, negative = inhibition [4] 7.01% [at 15.8 µM] | activity change, negative = inhibition [5] 9.32% [at 23.6 µM]

COC(=O)c1ccc(OC)cc1
active: Potency [3] 35.6 µM
inactive: Potency [1] | Potency [2] | Potency [4] | Potency [5]

O=C(C(Cl)Cl)N1CCOC12CCCCC2
active: Potency [1] 39.9 µM | Potency [2] 63.3 µM
inactive: Potency [3] | Potency [4] | Potency [5]

CCN(O)CC
inactive: Potency [1] | Potency [2] | Potency [3] | Potency [4] | Potency [5]

C=Cc1ccccc1
inactive: Potency [1] | Potency [2] | Potency [3] | Potency [4] | Potency [5]

O=C(CC(=O)C(F)(F)F)c1ccccc1
active: Potency [1] 36.1 µM | Potency [2] 32.2 µM
inactive: Potency [4] | Potency [5]

CCCCCCCOC(=O)CCC
inactive: Potency [2] | Potency [4] | Potency [5]
active: Potency [1] 79.6 µM

CC(C)C(=O)OC/C=C/c1ccccc1
inactive: Potency [4] | Potency [5]
active: Potency [1] 39.9 µM | Potency [2] 35.6 µM

CC(C)C1=CC2=CC[C@@H]3[C@](C)(CCC[C@@]3(C)C(=O)O)[C@H]2CC1
active: Potency [1] 35.6 µM | Potency [2] 28.3 µM | Potency [5] 35.6 µM
inactive: Potency [4]

CCN(CC)CCNC(=O)COc1ccc(Cl)cc1
inactive: Potency [1] | Potency [2]
active: Potency [4] 13.4 µM

Cc1cn([C@@H]2O[C@H](CO)[C@@H](O)[C@@H]2F)c(=O)[nH]c1=O
inactive: Potency [1] | Potency [2] | Potency [3] | Potency [4] | Potency [5]

C=CCCC=C
inactive: Potency [1] | Potency [2] | Potency [3] | Potency [4] | Potency [5]

CCCCCCCCCC/C=C/C#N
inactive: Potency [1] | Potency [2] | Potency [4] | Potency [5]

Cn1cnc2c(F)c(Nc3ccc(Br)cc3Cl)c(C(=O)NOCCO)cc21
active: Potency [1] 8.71 µM | Potency [2] 13.8 µM
inactive: Potency [4]

CCCC1CCC(=O)O1 (centres undefined)
inactive: Potency [1] | Potency [2] | Potency [4] | Potency [5]

O=c1oc2c(O)c(O)cc3c(=O)oc4c(O)c(O)cc1c4c23
inactive: activity change, negative = inhibition [1] 0.227% [at 23.6 µM] | Potency [2] | Potency [3] | activity change, negative = inhibition [4] 6.87% [at 15.8 µM] | activity change, negative = inhibition [5] 6.71% [at 23.6 µM]

CCCCCOc1ccc(C2SC(=O)NC2=O)cc1OCC (centres undefined)
inactive: Potency [1] | Potency [4]
active: Potency [2] 9.77 µM

NC(=O)NS(=O)(=O)c1ccc(Cl)cc1
inactive: Potency [1] | Potency [2] | Potency [3] | Potency [4] | Potency [5]
